# From the supplement of paper PMC6089552
# The whole screen tested about 3,200 compounds, of which about 300 (9.4%) showed activity. The sample holds actives, similar compounds and a random draw of the others, so the mix is not that of the screen. Values without a mark were called inactive.
# Tested on: A673/TR/shEF
# Assay: cell viability (LOESS-normalised, relative to median of negative controls) (log2 ratio); higher = more viable cells (less compound effect), active = hit call of the paper (over 3 MAD below the median)
# Details: treatment time: 72 h
# How it was run: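 Viability of A673/TR/shEF Ewing sarcoma cells was determined by CellTiter-Glo luminescence. The cells, at 1,500 per well in 384-well plates, were grown with or without doxycycline from 24 h before compound addition to switch on EWS-FLI1 shRNA knockdown, then exposed for three days to library compounds at two or more concentrations or to DMSO controls. Signals were LOESS-corrected plate by plate, normalised to the negative-control median and log2-transformed.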
# [1] = 0.25 µM, library screen: screen2, EWS-FLI1 expression: high (no doxycycline)
# [2] = 0.25 µM, library screen: screen2, EWS-FLI1 expression: low (doxycycline-induced shRNA knockdown)
# [3] = 2.5 µM, library screen: screen2, EWS-FLI1 expression: high (no doxycycline)
# [4] = 2.5 µM, library screen: screen2, EWS-FLI1 expression: low (doxycycline-induced shRNA knockdown)
# [5] = 0.103 µM, library screen: screen3, EWS-FLI1 expression: high (no doxycycline)
# [6] = 0.103 µM, library screen: screen3, EWS-FLI1 expression: low (doxycycline-induced shRNA knockdown)
# [7] = 0.25 µM, library screen: screen1, EWS-FLI1 expression: high (no doxycycline)
# [8] = 0.25 µM, library screen: screen1, EWS-FLI1 expression: low (doxycycline-induced shRNA knockdown)
# [9] = 0.308 µM, library screen: screen3, EWS-FLI1 expression: high (no doxycycline)
# [10] = 0.308 µM, library screen: screen3, EWS-FLI1 expression: low (doxycycline-induced shRNA knockdown)
# [11] = 0.926 µM, library screen: screen3, EWS-FLI1 expression: high (no doxycycline)
# [12] = 0.926 µM, library screen: screen3, EWS-FLI1 expression: low (doxycycline-induced shRNA knockdown)
# [13] = 2.5 µM, library screen: screen1, EWS-FLI1 expression: high (no doxycycline)
# [14] = 2.5 µM, library screen: screen1, EWS-FLI1 expression: low (doxycycline-induced shRNA knockdown)
# [15] = 2.8 µM, library screen: screen3, EWS-FLI1 expression: high (no doxycycline)
# [16] = 2.8 µM, library screen: screen3, EWS-FLI1 expression: low (doxycycline-induced shRNA knockdown)
# [17] = 8.3 µM, library screen: screen3, EWS-FLI1 expression: high (no doxycycline)
# [18] = 8.3 µM, library screen: screen3, EWS-FLI1 expression: low (doxycycline-induced shRNA knockdown)
# [19] = 25 µM, library screen: screen3, EWS-FLI1 expression: high (no doxycycline)
# [20] = 25 µM, library screen: screen3, EWS-FLI1 expression: low (doxycycline-induced shRNA knockdown)
smiles,measurement,setting,value
C=CCN1CCC23c4c5ccc(O)c4O[C@@H]2/C(=N/NC(=O)c2ccccc2)CCC3(O)[C@H]1C5 (stereo not given in full),cell viability (log2),[1],0.0804
same,cell viability (log2),[2],0.0684
same,cell viability (log2),[3],0.0878
same,cell viability (log2),[4],0.0887
C[C@H]1CCC/C=C/[C@@H]2C[C@H](O)C[C@H]2[C@H](O)/C=C/C(=O)O1,cell viability (log2),[1],-0.127 (active)
same,cell viability (log2),[2],-0.561 (active)
same,cell viability (log2),[3],-3.76 (active)
same,cell viability (log2),[4],-3.56 (active)
CN1[C@@H]2CC[C@H]1CC(OC(=O)C(CO)c1ccccc1)C2 (stereo not given in full),cell viability (log2),[5],-0.0138
same,cell viability (log2),[6],0.0399
same,cell viability (log2),[7],0.0603
same,cell viability (log2),[8],0.0968
same,cell viability (log2),[9],-0.021
same,cell viability (log2),[10],-0.00749
same,cell viability (log2),[11],-0.0329
same,cell viability (log2),[12],0.092
same,cell viability (log2),[13],0.15
same,cell viability (log2),[14],0.157
same,cell viability (log2),[15],-0.023
same,cell viability (log2),[16],-0.00135
same,cell viability (log2),[17],-0.0414
same,cell viability (log2),[18],-0.0331
same,cell viability (log2),[19],-0.025
same,cell viability (log2),[20],0.0734
NCCc1ccc(O)cc1,cell viability (log2),[7],0.0239
same,cell viability (log2),[8],0.0662
same,cell viability (log2),[1],0.157
same,cell viability (log2),[2],0.123
same,cell viability (log2),[13],0.134
same,cell viability (log2),[14],0.0729
same,cell viability (log2),[3],0.116
same,cell viability (log2),[4],0.0531
NCCc1ccc(S(=O)(=O)F)cc1,cell viability (log2),[1],-0.0889 (active)
same,cell viability (log2),[2],0.067
same,cell viability (log2),[3],-0.0377
same,cell viability (log2),[4],0.0161
COc1cc(CCN)ccc1O,cell viability (log2),[1],0.212
same,cell viability (log2),[2],0.0815
same,cell viability (log2),[3],0.12
same,cell viability (log2),[4],0.0385
COc1ccc2c(c1O)-c1c3c(cc4c1[C@H](C2)N(C)CC4)OCO3,cell viability (log2),[1],0.104
same,cell viability (log2),[2],0.0658
same,cell viability (log2),[3],0.0733
same,cell viability (log2),[4],0.132
COc1cc([C@@H]2c3cc4c(cc3[C@H](O)[C@H]3COC(=O)[C@H]23)OCO4)cc(OC)c1OC,cell viability (log2),"0.025 µM, library screen: screen2, EWS-FLI1 expression: high (no doxycycline)",0.106
same,cell viability (log2),"0.025 µM, library screen: screen2, EWS-FLI1 expression: low (doxycycline-induced shRNA knockdown)",0.109
same,cell viability (log2),[7],-3.56 (active)
same,cell viability (log2),[8],-1.09 (active)
same,cell viability (log2),[1],0.0134
same,cell viability (log2),[2],0.0379
same,cell viability (log2),[13],-4.23 (active)
same,cell viability (log2),[14],-0.986 (active)
same,cell viability (log2),[3],-1.33 (active)
same,cell viability (log2),[4],-0.175 (active)
same,cell viability (log2),"25 µM, library screen: screen2, EWS-FLI1 expression: high (no doxycycline)",-2.9 (active)
same,cell viability (log2),"25 µM, library screen: screen2, EWS-FLI1 expression: low (doxycycline-induced shRNA knockdown)",-0.496 (active)
COc1cc([C@@H]2c3cc4c(cc3[C@H](O)[C@H]3COC(=O)[C@@H]23)OCO4)cc(OC)c1OC,cell viability (log2),[7],0.0302
same,cell viability (log2),[8],0.00961
same,cell viability (log2),[13],-2.1 (active)
same,cell viability (log2),[14],-0.572 (active)
COc1cc([C@@H]2c3cc4c(c(O)c3C[C@H]3COC(=O)[C@@H]32)OCO4)cc(OC)c1OC,cell viability (log2),[7],0.0843
same,cell viability (log2),[8],0.0231
same,cell viability (log2),[13],-3 (active)
same,cell viability (log2),[14],-0.852 (active)
COc1ccc2c(c1OC)C(=O)O[C@H]2[C@H]1c2cc3c(cc2CCN1C)OCO3,cell viability (log2),[7],0.11
same,cell viability (log2),[8],0.0969
same,cell viability (log2),[13],-0.0012
same,cell viability (log2),[14],0.0503
COc1ccc2c(c1OC)C(=O)O[C@H]2[C@@H]1c2cc3c(cc2CCN1C)OCO3,cell viability (log2),[1],0.0965
same,cell viability (log2),[2],0.0835
same,cell viability (log2),[3],0.18
same,cell viability (log2),[4],0.113
COc1cc([C@@H]2c3cc4c(cc3[C@H](OC(C)=O)[C@H]3COC(=O)[C@H]23)OCO4)cc(OC)c1OC,cell viability (log2),[7],-3.77 (active)
same,cell viability (log2),[8],-0.983 (active)
same,cell viability (log2),[13],-3.58 (active)
same,cell viability (log2),[14],-1.13 (active)
CCCN(CCC)[C@@H]1CCc2c(F)ccc(O)c2C1,cell viability (log2),[1],0.13
same,cell viability (log2),[2],0.0763
same,cell viability (log2),[3],0.181
same,cell viability (log2),[4],0.101
O=C1NCN(c2ccccc2)C12CCN(CC1COc3ccccc3O1)CC2 (stereo not given),cell viability (log2),[1],0.177
same,cell viability (log2),[2],0.0806
same,cell viability (log2),[3],0.104
same,cell viability (log2),[4],0.0692
C/C=C(\C)C(=O)O[C@H]1C[C@@H](OC(C)=O)[C@@]2(C(=O)OC)CO[C@H]3[C@@H](O)[C@@](C)([C@]45O[C@@]4(C)[C@H]4C[C@@H]5O[C@@H]5OC=C[C@@]54O)[C@H]4[C@]1(CO[C@]4(O)C(=O)OC)[C@@H]32,cell viability (log2),[7],0.103
same,cell viability (log2),[8],0.0233
same,cell viability (log2),[13],0.139
same,cell viability (log2),[14],-0.02
Cc1cccc(C)c1NC(=O)CN1CCCC1=O,cell viability (log2),[5],0.119
same,cell viability (log2),[6],-0.000586
same,cell viability (log2),[9],0.107
same,cell viability (log2),[10],0.118
same,cell viability (log2),[11],0.135
same,cell viability (log2),[12],0.0891
same,cell viability (log2),[15],0.156
same,cell viability (log2),[16],0.0751
same,cell viability (log2),[17],0.15
same,cell viability (log2),[18],0.0489
same,cell viability (log2),[19],0.154
same,cell viability (log2),[20],0.0876
